The record followed here is the supplement of paper PMC6555819.

What all share (assay): PBM binding z-score (relative to random genomic background probes); higher = stronger binding; sequences stand for … in GC…GCGATTGACAGCGTAGAATGAAGG
For assay [1], the system named is RARb homodimer (NR concentration 270 nM). Put shortly: (§1)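 Ligand-free nuclear receptor dimers were applied to custom Agilent 4×180K protein-binding microarrays whose double-stranded probes carried direct-repeat seeds, single-nucleotide variants, half-site ablations and random human genomic background sequences in 34-nt variable regions. Incubation lasted 1 h. Binding z-scores were computed against the random background probes from regression-normalized fluorescence.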

Assay [2] relates to RARg:RXRa (NR concentration 270 nM, RXRa partner concentration 90 nM). Put shortly: as §1
Assay [3] has as its system RARg homodimer (NR concentration 270 nM). In a few lines: as §1
In assay [4] the test system is RXRa DBDmut IVT, anti-RXR (DBD mutation: RXRa K156A/R161A, NR concentration 90 nM). In a few lines: as §1
Assay [5] deals with RXRa homodimer (NR concentration 180 nM). Put shortly: as §1
Assay [6] has as its system THRa:RXRa (NR concentration 90 nM, RXRa partner concentration 90 nM). Put shortly:
as §1

Assay [7] concerns THRa homodimer (NR concentration 90 nM). In a few lines: as §1
For assay [8], the system named is VDR homodimer (NR concentration 270 nM). Put shortly:
as §1

For AGTCAAAGTACACTAGGTAACGTAAGATTCAGCT, the PBM binding z-score was determined as 0.288 in assay [1]; 0.245 in assay [2]; 0.909 in assay [3]; 1.11 in assay [4]; 0.318 in assay [5]; 0.479 in assay [6]. Besides, the PBM binding z-score in assay [7] was -0.0974; in assay [8] it was 0.127.

Consider TCTATTAGTTGAAGGGCGACCGACGAGTCCGTTT, for which the PBM binding z-score is 0.596 in assay [1]; 0.105 in assay [2]; -0.00665 in assay [3]; 1.84 in assay [4]; 0.439 in assay [5]; 0.0101 in assay [6]. For the same sequence, the figures for the PBM binding z-score in assay [7] and in assay [8] were 0.203 and 1.32, respectively.

As for ACTAGTCGGTCAGCTGAGGTCACACACAATTCGG, the PBM binding z-score amounted to 4.94 in assay [1]; 4.99 in assay [2]; 5.76 in assay [3]; 1.43 in assay [4]; 4.35 in assay [5]; 5.27 in assay [6]. Besides, the PBM binding z-score came out at 5.28 in assay [7] and 3.97 in assay [8].

CCTCGGAGGACAACTGGAGGTCAGAGCTGCCAGA: the PBM binding z-score came to 3.7 in assay [1]; 4.12 in assay [2]; 4.11 in assay [3]; 0.362 in assay [4]; 2.22 in assay [5]; 2.7 in assay [6]. Besides, the PBM binding z-score in assay [7] came to 1.3; in assay [8], 1.48.

Regarding CCTTGCGGGTCACGAGGTTATAGCACGACGAGCG, the PBM binding z-score in assay [1] came to 3.64; in assay [2], 5.78; in assay [3] it was 5.02; in assay [4] it was 1.62; in assay [5] it was 6.53; in assay [6] it was 3.68. For the same sequence, the PBM binding z-score in assay [7] turned out to be 1.34; in assay [8], 1.93.

Consider CGTCCAAGGTCATAGGAGGTCAGTGATGACAGAT, for which the PBM binding z-score was 5.33 in assay [1]; 6.66 in assay [2]; 6.93 in assay [3]; 3.97 in assay [4]; 6.5 in assay [5]; 5.4 in assay [6]. Further, the PBM binding z-score stood at 3.25 in assay [7] and 4.59 in assay [8].

For the sequence GATACATGGTCAGCTAGAGGCCAGAGTATGGAAA, the PBM binding z-score in assay [1] is 0.679; in assay [2] it was 1.39; in assay [3] it was 0.818; in assay [4] it was -0.556; in assay [5], 0.128; in assay [6] it was -0.168. Also, the PBM binding z-score in assay [7] was -1.01; in assay [8], -0.418.
